TTR transcr act: increases transthyretin transcription | actives 1.3% (n = 92,000) | SH-SY5Y TTR promoter Gaussia luciferase, luminescence; 100% = recombinant luciferase protein wells | activation, % at 16.7 µM;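 active = activation above the mean of all tested compounds plus 3 SD, cut at about 9.5% in these data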;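 also: cells exposed to compounds for one day before reading; 0% = median of all test compound wells on the plate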
* marks the source's active call; other numbers are inactive results. Only a selection was taken, and hits are over-represented in it overall.

SMILES | TTR transcr act
CCn1c(=O)c(=O)[nH]c2c(=O)oc3ccc(S(=O)(=O)Nc4ccccc4)cc3c21 | 0
COc1ccccc1NC(=O)CCC(=O)Nc1ccccc1OC | 9.9*
COc1ccc(CNC(=O)CN(Cc2ccco2)C(=O)CNS(=O)(=O)c2ccccc2)cc1 | 1
Cc1ccc(NC(=O)C(=O)NNC(=O)c2ccccc2C)cc1Cl | 11*
COc1cc(-c2cc(C(=O)O)c3cc4c(cc3n2)OCCO4)cc(OC)c1OC | 2
C[C@H]1CCCN1c1ccc2c(c1)O[C@@H]1CCN(C1)S2(=O)=O | 3
Cc1ccccc1C(=O)c1ccccc1C(=O)c1ccccc1 | 6
C=C(C)Cn1c(Sc2nnc(C)s2)nc2c1c(=O)[nH]c(=O)n2C | 12*
CC1CCC(NC(=O)C2CCC(CNS(=O)(=O)c3cccc4cccnc34)CC2)CC1 (stereo not drawn) | -2
Cc1ccc([C@H]2C[C@H](n3cc(-c4ccc(F)cc4)nn3)[C@@H](O)CN2C(=O)C2CCCCC2)cc1 | 6
COc1ccc(C(=O)Nc2ccc(C)cn2)c(OC)c1 | -3
COc1ccccc1C1c2c(ncn(-c3ccccc3)c2=N)Oc2ccc3ccccc3c21 (stereo not drawn) | -1
CC1(c2cc([N+](=O)[O-])cc([N+](=O)[O-])c2)CC(C)(C)N(C(=O)c2ccccc2)c2ccccc21 (stereo not drawn) | 14*
Cc1ccc(S(=O)(=O)N2CC[C@@]3(Cc4ccccc4)Cc4ccccc4C[C@@H]23)cc1 | 1
Cc1cc(C(=O)OCC(=O)Nc2cccc(S(=O)(=O)N3CCOCC3)c2)c(C)o1 | 0
CCOc1ccc(-n2c(SCC(N)=O)nc3c([nH]c4ccccc43)c2=O)cc1 | 12*
S=C(c1nc2ccccc2[nH]1)N1CCOCC1 | 10.0*
O=C(c1ccccc1)c1cccs1 | 1
CCCCN1CC[C@H](C)Oc2cc(Br)ccc2S1(=O)=O | 7
Cc1ccc(-c2n[nH]c(=S)n2/N=C/c2sccc2C)cc1 | 1
COc1cccc(CSc2nc3ccccc3[nH]2)c1 | 0
O=S(=O)(NCc1cc(-c2ccc(Cl)cc2)no1)c1ccc(Cl)cc1 | -1
COc1cc(C(=O)NCCC(=O)NCCCN2CCCCC2)cc(OC)c1OC | 20*
Clc1cccc(Cl)c1C1Nc2cccc3cccc(c23)N1 | -1
CC(C)CC(c1nnnn1Cc1ccccc1)N1CCC(C(N)=O)CC1 (stereo not drawn) | 18*
SMILES | TTR transcr act
COC(=O)[C@]12C[C@H](CC(=O)NCC34CC5CC(CC(C5)C3)C4)C(=O)N(CCc3ccc(OC)c(OC)c3)C1=C[C@H](COCc1ccccc1)O[C@@H]2C | -2
O=C1CCC(=O)N1c1ccccc1 | 1
COc1ccc(C2/C=C\CN(S(=O)(=O)c3ccc(C)cc3)CC(=O)N2Cc2ccc(F)cc2)cc1 (stereo not drawn) | 16*
CC(C)C[C@H](NC(=O)OC(C)(C)C)C(=O)N[C@@H](CO)[C@H](O)[C@@H]1C[C@@H]1C(=O)N1CCCC1 | 10*
CCOc1ccc(NC(=O)CN2CCN(CC(=O)Nc3ccccc3OC)CC2)cc1 | -2
COc1ccc(CC(NC(C)=O)C(=O)NC2CCN(C(=O)c3ccc([N+](=O)[O-])cc3)CC2)cc1OC (stereo not drawn) | -2
CN(C)c1ccc(CC(=O)N2CCCC(c3cc(C(=O)Nc4ccccc4)no3)C2)cc1 (stereo not drawn) | 0
COCCN(CC(=O)Nc1cccc(C)c1C)C(=O)Cc1cccs1 | 5
CC(=O)c1cccc(NC(=O)c2cnn3c(C)cc(C)nc23)c1 | 0
CC1=C[C@]2(CN(CC3CC3)C3=N[C@H](c4ccccc4)CC(=O)N32)n2c(=O)n(-c3ccccc3)c(=O)n2C1 | 1
COC1OC(COCc2ccccc2)C2OC(C)(C)OC2C1O (stereo not drawn) | 0
CCOC(=O)/C=C/C(=O)Nc1ccc(S(=O)(=O)Nc2cc(OC)nc(OC)n2)cc1 | 0
Cc1csc(NC(=O)c2ccccc2)n1 | -1
O=C(Nc1nc2ccccc2s1)c1cccc(S(=O)(=O)N2CCc3ccccc32)c1 | -2
O=S(=O)(NCc1cc(-c2ccccc2)no1)c1ccc(Cl)cc1 | 0
Cn1c(=O)cc(SCC(=O)NCc2ccco2)c2ccccc21 | 11*
O=C(Nc1ccccc1Cl)c1ccc(S(=O)(=O)N2CCOCC2)cc1 | 2
Cc1c(C(=O)O)c(C(=O)O)c2n1CCS2 | 3
COC(=O)[C@H]1C[C@]2(C(C=C(C)C)S(=O)(=O)c3ccccc3)c3ccccc3N[C@H]2N1 (stereo partly drawn) | 0
C[C@H](NC(=O)[C@H]1N2C(=O)c3ccccc3C2SC1(C)C)C(=O)N1CCC[C@H]1C(=O)O (stereo partly drawn) | 58*
CCOc1cc(NC(=O)c2ccco2)c(OCC)cc1NC(=O)CCc1ccccc1OC | -2
COC(=O)C[C@@H]1CC[C@@H]2[C@@H](COc3ccc(NC(=O)Nc4ccccc4)cc3C(=O)N2C)O1 | -1
CC(=O)OCCC(CC(C)C)NC(=O)[C@H](CC(C)C)NC(=O)OCc1ccccc1 (stereo partly drawn) | -1
COc1ccc(N=C2SCC(=O)N2Cc2ccccc2)cc1 | -1
CCCCCCCC(=O)N[C@H]1CC[C@@]23CCCN2C(=O)CCC[C@H]3[C@H]1C | 1
SMILES | TTR transcr act
CCOc1ccc(N2C(=O)CSC2=S)cc1 | -2
COCCSc1nc(N)c(NC(=O)c2ccco2)c(=O)[nH]1 | 0
Cc1ccc(OCc2nc(-c3ccccn3)no2)c(Br)c1 | 14*
CC(C)C(NS(=O)(=O)c1cccc(C(F)(F)F)c1)C(=O)NCc1cccs1 (stereo not drawn) | 2
O=C(OCC#CCSc1nnc(-c2cccc3ccccc23)o1)C1CC1 | 0
COc1cc(/C=C2\C(=N)N3N=CSC3=NC2=O)cc(Br)c1OC(=O)c1ccco1 | 7
CCN1C(=O)[C@H]2[C@@H](c3ccc(-c4ccc(F)cc4)c(OC)c3)N[C@@](Cc3ccccc3)(C(=O)OC)[C@H]2C1=O | 0
CC(C)N(Cc1ccccc1)C(=O)COC(=O)c1cnc(Cl)c(Cl)c1 | 0
C=CCn1c(Sc2nc(C)cs2)nc2c1c(=O)[nH]c(=O)n2C | 5
CCN=C1S/C(=C/c2cc(C)n(-c3ccc(Cl)cc3F)c2C)C(=O)N1CC | -2
C[C@@H]1CCCCO[C@H](CN(C)S(=O)(=O)c2cccs2)[C@H](C)CN([C@@H](C)CO)C(=O)c2cc(NC(=O)NC3CCCCC3)ccc2O1 | 0
O=C1c2ccccc2C(=O)N1CC#CCN1CCN(C(c2ccccc2)c2ccccc2)CC1 | 11*
Cc1ccc(C)c(SCC(=O)NCc2ccco2)c1 | 0
CCOC(=O)C1CCN(C(=O)C(C)(C)NC(=O)Nc2ccc(N(C)C)cc2)CC1 | 0
O=C(Nc1ccc(F)cc1)OC1CC2CC1[C@H]1CCCCN1C2 (stereo partly drawn) | 1
CCCc1nc(N)c(C#N)c(-c2cccnc2)c1CC | 2

From PubChem BioAssay
